Assay [1] in a line: NCI Yeast Anticancer Drug Screen. Data for the rad50 strain (AID 155).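 Further: 0% = growth of vehicle-only cultures of the same strain.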 As to conditions: S. cerevisiae rad50 strain growth inhibition, hits give high values. The procedure, abridged: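 Relative growth inhibition (compound vs vehicle) was measured in yeast with a defined repair-gene alteration.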
A short description of assay [2]: NCI Yeast Anticancer Drug Screen. Data for the mec2-1 strain (AID 157). As to conditions: S. cerevisiae mec2-1 strain, hits give high values. Summed up: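 Each compound was tested on mec2-1 yeast, a strain altered in DNA damage repair or cell cycle control. Growth inhibition is reported relative to vehicle.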
Assay [3] is described as follows: NCI Yeast Anticancer Drug Screen. Data for the sgs1 mgt1 strain (AID 161).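 Further: 0% = growth of cultures given vehicle only.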 As to conditions: S. cerevisiae sgs1 mgt1 strain, hits give high values. The procedure, abridged: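 Test agents were incubated with a DNA-repair-mutant yeast strain. Growth was then read and compared against vehicle-treated controls.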
Assay [4] can be described thus: NCI Yeast Anticancer Drug Screen. Data for the cln2 rad14 strain (AID 165).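 Further: 0% = growth equal to vehicle treated cultures.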 As to conditions: S. cerevisiae cln2 rad14 strain, hits give high values. Summed up:
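Test compounds were added to cln2 rad14 yeast cultures; inhibition of growth was then determined by comparison with vehicle treatment.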

A short description of assay [5]: NCI Yeast Anticancer Drug Screen. Data for the bub3 strain (AID 167). As to conditions: S. cerevisiae bub3 mutant strain, hits give high values. The procedure, abridged: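 Screening used yeast with an engineered genetic alteration affecting cell cycle control. Compound-exposed cultures were compared with vehicle cultures, and reduced growth was taken as inhibition.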

Assay [6] in a line: NCI Yeast Anticancer Drug Screen. Data for the mlh1 rad18 strain (AID 175). As to conditions: S. cerevisiae mlh1 rad18 strain growth inhibition, hits give high values. The procedure, abridged:
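Inhibition values reflect reduced growth of mutant yeast versus vehicle-treated controls following compound exposure; the mutations affect DNA damage repair.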

Setting [7] is: at 5.0 µM (retest, dose inferred, filed as 0.5).
The mark [8] stands for this setting: at 50.0 µM (retest, dose inferred, filed as 5.0).

The panel holds about 79,000 compounds, 15% with a hit somewhere; the sample as a whole holds those more often. Values without a mark were called inactive. The source made the active and inactive calls. No stated cut-off is given here; in the data, active means growth inhibition above about 70%; inactive means the rest.

As for `CN(Cc1cnc2nc(N)nc(N)c2n1)c1ccc(C(=O)NC(CCC(=O)O)C(=O)O)cc1` (centres undefined), the growth inhibition in assay [1] (setting [7]) was 2%; in assay [1] (setting [8]) it was 5%; in assay [1] (at 50.0 µM), 37.2%; in assay [2] (setting [7]) it was -16%; in assay [2] (setting [8]) it was 79% (active); in assay [2] (at 50.0 µM), 88% (active). The growth inhibition was 9% in assay [3] (setting [7]); 53% in assay [3] (setting [8]); 45.8% in assay [3] (at 50.0 µM); 0% in assay [4] (setting [7]); -10% in assay [4] (setting [8]); 1.4% in assay [4] (at 50.0 µM). Also, the growth inhibition in assay [5] (setting [7]) was 1%; in assay [5] (setting [8]), -6%; in assay [5] (at 50.0 µM), -9.7%; in assay [6] (setting [7]), -19%; in assay [6] (setting [8]), -9%; in assay [6] (at 50.0 µM) it was 25.1%.
For `c1ccc(CCc2c[nH]c3ccccc23)cc1`, the growth inhibition in assay [1] (setting [7]) was -7%; in assay [1] (setting [8]), -1%; in assay [1] (at 50.0 µM), 59.6%; in assay [2] (setting [7]), 0%; in assay [2] (setting [8]) it was 0%; in assay [2] (at 50.0 µM) it was 27.5%. For the same compound, the growth inhibition in assay [3] (setting [7]) is -7%; in assay [3] (setting [8]) it was 12%; in assay [3] (at 50.0 µM) it was 72.5% (active); in assay [4] (setting [7]) it was -52%; in assay [4] (setting [8]) it was -2%; in assay [4] (at 50.0 µM) it was 5.9%. Also, the growth inhibition was -14% in assay [5] (setting [7]); 41% in assay [5] (setting [8]); 87.5% (active) in assay [5] (at 50.0 µM); -8% in assay [6] (setting [7]); 43% in assay [6] (setting [8]); 49% in assay [6] (at 50.0 µM).
In the case of `Cn1cc(NC(=O)Nc2cc(C(=O)Nc3cc(C(=O)Nc4ccc5cc(S(=O)(=O)O)cc(S(=O)(=O)O)c5c4)n(C)c3)n(C)c2)cc1C(=O)Nc1cc(C(=O)Nc2ccc3cc(S(=O)(=O)O)cc(S(=O)(=O)O)c3c2)n(C)c1`, the growth inhibition in assay [1] (setting [7]) is 68%; in assay [1] (setting [8]) it was 98% (active); in assay [1] (at 50.0 µM) it was 91% (active); in assay [2] (setting [7]) it was 36%; in assay [2] (setting [8]) it was 99% (active); in assay [2] (at 50.0 µM) it was 93.7% (active). The growth inhibition was 69% in assay [3] (setting [7]); 99% (active) in assay [3] (setting [8]); 93.5% (active) in assay [3] (at 50.0 µM); 33% in assay [4] (setting [7]); 99% (active) in assay [4] (setting [8]); 92.7% (active) in assay [4] (at 50.0 µM). Also, the growth inhibition in assay [5] (setting [7]) was 44%; in assay [5] (setting [8]) it was 98% (active); in assay [5] (at 50.0 µM), 92.5% (active); in assay [6] (setting [7]) it was 76% (active); in assay [6] (setting [8]) it was 98% (active); in assay [6] (at 50.0 µM) it was 90.8% (active).

The values are drawn from PubChem BioAssay (NCI).
